According to the supplement of paper PMC3334620:
In all, about 33,000 sequences were measured (“E-score (-0.5 to 0.5)”: median about -0.021, highest 2% from about 0.32 on). This excerpt belongs to a sample that is enriched for the highest values.

target: T1, Zap1 (UniProt P47043); experiment: PBM E-score (8-mer binding enrichment) (E-score (-0.5 to 0.5)); higher = stronger / more preferred TF binding; conditions: protein concentration: 200 nM; construct: GST-full length
T1 sequence: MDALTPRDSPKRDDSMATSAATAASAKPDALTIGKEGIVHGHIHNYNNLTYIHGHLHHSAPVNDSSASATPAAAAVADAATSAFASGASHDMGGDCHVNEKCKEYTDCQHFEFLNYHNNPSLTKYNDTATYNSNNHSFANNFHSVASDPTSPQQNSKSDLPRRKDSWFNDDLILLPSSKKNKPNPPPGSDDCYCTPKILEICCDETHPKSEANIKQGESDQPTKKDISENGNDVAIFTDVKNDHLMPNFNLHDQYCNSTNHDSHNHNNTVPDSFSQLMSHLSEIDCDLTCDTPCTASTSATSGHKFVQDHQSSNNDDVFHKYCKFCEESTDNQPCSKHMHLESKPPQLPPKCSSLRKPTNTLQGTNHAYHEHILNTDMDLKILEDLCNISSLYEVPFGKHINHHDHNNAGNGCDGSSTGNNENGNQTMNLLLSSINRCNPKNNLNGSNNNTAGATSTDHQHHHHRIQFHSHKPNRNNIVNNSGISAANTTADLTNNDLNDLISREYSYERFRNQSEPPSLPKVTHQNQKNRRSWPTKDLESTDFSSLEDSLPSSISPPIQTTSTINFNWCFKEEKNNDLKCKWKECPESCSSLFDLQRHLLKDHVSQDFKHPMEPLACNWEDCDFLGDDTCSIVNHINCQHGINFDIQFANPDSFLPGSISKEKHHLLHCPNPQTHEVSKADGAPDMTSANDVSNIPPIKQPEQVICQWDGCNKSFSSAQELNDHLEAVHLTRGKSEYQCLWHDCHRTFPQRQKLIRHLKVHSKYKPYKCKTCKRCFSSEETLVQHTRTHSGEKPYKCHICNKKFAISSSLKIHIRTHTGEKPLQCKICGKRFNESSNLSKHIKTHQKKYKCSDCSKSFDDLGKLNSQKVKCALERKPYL
Protocol: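 Universal 'all 10-mer' protein binding microarrays (Agilent AMADID 015681) probed with GST-tagged S. cerevisiae TFs (full-length or DBD) made by in vitro transcription/translation (PURExpress), about 100-200 nM. Bound TF was detected with fluorescent anti-GST. Each ungapped 8-mer (which stands for itself and its reverse complement) is scored by the PBM enrichment score (E-score), a modified Wilcoxon-Mann-Whitney statistic from -0.5 to +0.5, computed with the Universal PBM Analysis Suite. Scale: above 0.35 generally sequence-specific binding.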

Sequence | PBM E-score
GCGCACAC | -0.234
AAAACCCG | 0.131
ACGACCCT | 0.348
GTACTGTA | 0.0704
CTCTGCAG | -0.126
GACGCGAA | -0.12
CACCCTCC | 0.326
AACCCGAA | 0.327
GGTGGTGA | 0.23
ACCACCCT | 0.352
AACCATTG | 0.271
GCTATGAA | -0.0097
CGCCTGAG | -0.0453
GCCGCAAC | 0.218
ACAGAACC | 0.0979
AACAACCT | 0.273
CCTACCTC | 0.125
GAGCGTAC | -0.162
CTTTAACA | 0.123
CTACCAAG | 0.0784
CACCCTTA | 0.269
CCAAGCCA | -0.122
GCCATATA | 0.0242
CGTTAAAA | 0.0117
AATCTTTG | 0.114

Sequence | PBM E-score
AAACCACA | 0.184
AAGGTTAC | 0.475
GCCCTATA | -0.144
ACGACCCG | 0.0256
TAACCCCA | 0.424
AAAACCGA | 0.0886
AAGGTTAG | 0.35
GGTTGTAA | 0.278
ACAACCTA | 0.232
CCCCTGAC | 0.113
CAAGGTCC | 0.151
GTAGGTAA | 0.199
ATGGTAAG | -0.124
GTGGGGTA | 0.368
ACGGATGG | -0.0981
AAAAGGAT | 0.0556
CCCCGTAA | 0.16
CAGATTTC | -0.097
AGCTTGGG | -0.06
AACCTGAA | 0.144
AGCTCTTG | -0.246
AGCACCCA | -0.0894
AGCAGCCT | -0.168
TAAGGGTA | 0.433
AACCCTCA | 0.383

Sequence | PBM E-score
GGGTTAAA | 0.443
AGAACCAC | 0.285
ATGGGTTA | 0.455
AACCCGGG | 0.324
GTGATAAC | 0.251
AGGGTATC | 0.364
AACTAAAC | 0.181
GTAAAGGA | -0.0539
AATAACAT | 0.0801
TAGCCCTA | -0.0869
TACCGTGA | 0.247
GCCCTGAA | 0.0835
CGACCTCA | 0.081
AAAGGGTG | 0.247
ATTGGCGG | -0.0834
ACTCTGCA | 0.0815
AACCTTCG | 0.305
AGTAACTC | -0.0584
ACGTACCA | -0.0952
AGTACTGG | -0.141
AGATTGAA | -0.0374
GTAGCAAC | -0.0913
GATAGCTA | -0.298
CAAGGTGA | 0.216
GGGGTTAA | 0.403

Sequence | PBM E-score
ACCCTGGG | 0.376
CCCTGCGG | 0.292
GAAGCCCC | -0.272
ATAGGTAA | 0.323
AGGTCAGG | 0.141
CGCCGCGC | -0.0986
AGCTCTCG | -0.212
GCCCACAC | -0.102
GCGTACCC | 0.106
ACGGTAAT | 0.139
ACCCACAC | 0.225
ACCCCAAG | 0.311
AGCTTTAT | -0.0486
CCTTAAGG | 0.411
AGAGGGTA | 0.29
CCACAAGA | 0.0787
ACGGGTTA | 0.408
ACTTGCAC | -0.141
ATGGTCAA | 0.245
CACCGCGG | 0.176
TATCTAGA | 0.151
CCTCAATA | 0.0804
AAGGTATG | 0.226
ACAGAAAG | 0.11
TCCATTCA | 0.0213

Sequence | PBM E-score
CCCTTTAA | 0.286
CGAGAAAC | 0.0891
GGTGGTCA | 0.341
ACTGCTAG | -0.269
GTGACCAC | 0.344
CCCTTATA | 0.15
GTAACAAC | 0.234
AGGAACCA | 0.0162
CAGTTATC | 0.0632
CCCACCCG | 0.324
CACCAGTG | -0.0732
AGTTATAC | 0.104
CAACCGTA | 0.0143
AGCAGAAT | 0.0481
CTAACCAG | 0.146
CAAGGGTG | 0.262
CCTTAAGC | 0.0365
GACAGCGA | -0.275
CGCAACCC | 0.379
CATCGACC | -0.0318
CTACCGCA | 0.00616
AAGTGGCC | 0.0931
AGGACCCT | 0.226
AGTGGTTC | 0.129
CGGTACCC | 0.414

Sequence | PBM E-score
CCCACCCC | 0.149
AACCGCAG | 0.126
ATGACTCG | -0.115
AGCGAATC | -0.083
ACCCAAGA | 0.152
ATCCAACG | -0.139
ACCCCGGG | 0.34
ACCGCAAC | 0.341
ACAGGTTG | 0.147
AGGTAATA | 0.263
ATGACCTC | 0.442
GTACTGAC | 0.0986
AACGGCGA | 0.0503
AAGGTATT | 0.199
GATGACCA | 0.129
CGGTCACA | 0.163
ATTTAGCA | 0.0848
GAAGGGTA | 0.421
TTACACAA | 0.21
GACAACCA | 0.252
AGTAGCGG | -0.125
TTAATGAA | 0.187
CTGGGTCA | 0.143
GATACCCC | 0.37
AGACGGGC | -0.112

Sequence | PBM E-score
GCAATGCC | -0.104
CCCCAGGA | -0.128
GGTCCTCA | 0.0332
AAGGTATC | 0.255
TACCCCGA | 0.34
TACTATAA | 0.249
ACCGTTAA | 0.256
GCAGCACA | -0.0816
AGGTCACG | 0.406
GCTTCCGA | -0.0201
CGACCCTA | 0.328
CAGGTTCG | -0.158
ACGGTTAC | 0.411
CAAGGGTA | 0.398
ACGAAATG | 0.0348
CCTCAATC | 0.158
ACCTGAGT | 0.0343
CAGGCTAG | -0.141
AGTCCTCC | -0.144
CGGAACCC | 0.326
CCACCCAC | 0.263
ATGGGGTG | 0.143
